# Most compounds without a hit are left out; they make up all but 6.7% or so of the library.
# Pf Dd2 inh – blocks growth of Plasmodium falciparum Dd2 parasites | P. falciparum Dd2 growth, SYBR Green, 72 h; hits give low values | activity change, % at 10 µM | 94,000 compounds, 2.3% hits; in the data active = activity change below about -80%; inconclusive = no clear call, values can overlap the other calls
# C diff HTS – inhibitors of Clostridium difficile growth; 86,000 compounds, 0.25% hits; Clostridium difficile clinical isolate growth, OD600, 24 h; hits give low values; growth activity, negative = inhibition, % at 16 µg/mL (by protocol);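 active = mean growth activity at or below -80% and every replicate also at or below -80%; inconclusive = mean at or below -80% but some replicate above -80%; inactive = mean growth activity above -80%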;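 also: 0% = DMSO wells and -100% = levofloxacin 16 µg/mL wells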
# T cruzi growth-1 – blocks T. cruzi growth in NIH3T3 culture; T. cruzi beta-gal in NIH3T3, GalScreen luminescence, 90 h; inhibition, % at 8.34 µM; 77,000 compounds, 5.9% hits; AID 624255;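 active = mean inhibition above about 93%, with at least 55% of replicates each passing it, limit read from the data, passing the limit was not always enough; inconclusive = only one of those two conditions holds; inactive = neither condition holds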
# T cruzi growth-2 – inhibitors of T. cruzi proliferation; shares compounds with T cruzi growth-1; T. cruzi beta-gal in NIH3T3, GalScreen luminescence, 90 h; inhibition, % at 8.35 µM; 5,600 compounds, 72% hits;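 active = mean replicate inhibition above about 95% and at least 55% of replicates individually reaching it, limit read from the data; inconclusive = only one of the two criteria is met; inactive = neither criterion is met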
# T cruzi growth-3 – blocks T. cruzi growth in NIH3T3 host cells. 5,600 compounds, 21% hits. inhibition, % at 2.09 µM. T. cruzi beta-gal in NIH3T3, GalScreen luminescence, 90 h. shares compounds with T cruzi growth-1;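 active = mean inhibition above about 95%, with at least 55% of replicates also reaching it, limit read from the data; inconclusive = meets just one of the two conditions; inactive = meets neither condition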;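 also: plate controls were neutral control median for no effect and positive control median for full effect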
# NIH3T3 tox – kills mouse NIH/3T3 fibroblasts; shares compounds with T cruzi growth-1; cytotoxicity (signal decrease), % at 8.35 µM; 5,600 compounds, 14% hits; AID 651742; NIH/3T3 viability, CellTiter-Glo ATP luminescence, 90 h;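 active = mean signal decrease across replicates above about 35% based on untreated-well scatter, with enough replicates individually passing, limit read from the data; inconclusive = no rule stated though some were filed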;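 also: 0% = median of neutral control wells and 100% = median of positive control wells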
# NIH3T3 tox 2 – kills mouse NIH/3T3 fibroblasts; shares compounds with T cruzi growth-1; inhibition, % at 24.9 µM; 5,600 compounds, 56% hits; NIH/3T3 viability, CellTiter-Glo ATP luminescence, 90 h;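 active = mean loss of cell viability signal at or above a set limit, and enough replicates individually reaching it; inconclusive = meets only the mean limit or only the replicate share; inactive = meets neither condition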;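 also: 0% = median of neutral control wells and 100% = median of positive control wells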
# * marks the source's active call; other numbers are inactive results; ? = inconclusive; / = no result shown.
SMILES,Pf Dd2 inh,C diff HTS,T cruzi growth-1,T cruzi growth-2,T cruzi growth-3,NIH3T3 tox,NIH3T3 tox 2
COc1cccc(C#Cc2ccc([C@H]3[C@@H](CO)N(C(=O)C4CC4)[C@H]3C#N)cc2)c1,-76,6,98*,103*,113*,6,18
CC(C)C#Cc1ccc([C@H]2[C@@H](CO)N(C(=O)c3ccccn3)[C@H]2C#N)cc1,-45,2,97*,98*,80,15,16
O=C(c1ccccc1)N1C[C@H]2[C@@H](c3ccccc31)[C@H](CO)N2S(=O)(=O)c1ccccc1,5,-1,-15,/,/,/,/
Cc1ccc(S(=O)(=O)N[C@H]2CC[C@H](CCNC(=O)C3CCC3)O[C@@H]2CO)cc1,-2,-1,/,/,/,/,/
C[C@@H]1CN([C@H](C)CO)C(=O)Cc2cc(NC(=O)Nc3cccc4ccccc34)ccc2O[C@@H]1CN(C)Cc1ccc(Cl)c(Cl)c1,-10,9,?,108*,107*,44*,17
O=C(C1CCCCC1)N1CC[C@@H]2[C@@H](CO)Nc3ccc(C#Cc4ccc(F)cc4)cc3[C@@H]21,-70,42,/,/,/,/,/
C/C=C/c1ccc2c(c1)O[C@H](CN(C)C(=O)c1ccccc1)[C@@H](C)CN([C@@H](C)CO)S2(=O)=O,-47,0,/,/,/,/,/
C[C@@H]1CN([C@@H](C)CO)C(=O)c2cccc(NS(=O)(=O)c3ccccc3)c2O[C@@H]1CN(C)CC1CCCCC1,-37,1,49,/,/,/,/
COc1ccc(-c2ccc3c(c2)O[C@@H](CN(C)CC2CCOCC2)[C@H](C)CN([C@@H](C)CO)S3(=O)=O)cc1,-53,-9,93*,100*,101*,51*,67*
C[C@@H]1CN([C@H](C)CO)S(=O)(=O)c2ccc(C#CC3CC3)cc2O[C@H]1CN(C)Cc1ccccc1,-52,6,127*,95*,51,?,105*
OC[C@H]1[C@H](c2ccc(-c3ccc(F)cc3)cc2)[C@H]2CN(Cc3cccnc3)CCCCN21,12,-2,89,/,/,/,/
O=C(C[C@H]1CC[C@H]2[C@@H](COC[C@@H](O)CN2Cc2cc(F)ccc2F)O1)N[C@@H]1CCN(Cc2ccccc2)C1,-73,6,99*,70,66,-5,-9
C[C@H](CO)N1C[C@H](C)[C@@H](CN(C)Cc2ccc3c(c2)OCO3)Oc2ccc(NC(=O)CCCCCC(=O)Nc3ccccc3N)cc2CC1=O,-55,-3,101*,109*,79,-6,0
O=C(c1ccc2c(c1)OCO2)N1CC[C@@H]2[C@@H](CO)Nc3ccc(C#Cc4ccccc4)cc3[C@@H]21,-62,3,96,/,/,/,/
COc1ccc(NC(=O)Nc2cccc3c2O[C@@H](CN(C)C(=O)Nc2ccccc2)[C@H](C)CN([C@H](C)CO)C3=O)cc1,3,1,3,/,/,/,/
Cc1ccc(S(=O)(=O)N(C)C[C@@H]2Oc3ccc(NC(=O)CCCCCC(=O)Nc4ccccc4N)cc3CC(=O)N([C@@H](C)CO)C[C@H]2C)cc1,-68,-6,16,/,/,/,/
COCC(=O)Nc1ccc2c(c1)C(=O)N(C)C[C@@H](OC)[C@@H](C)CN(Cc1cc(F)ccc1F)[C@@H](C)CO2,-59,/,47,/,/,/,/
O=C(C[C@@H]1C[C@@H]2c3cc(NC(=O)C4CCC4)ccc3O[C@@H]2[C@H](CO)O1)NC1CCCC1,8,-3,-5,/,/,/,/
COc1ccc(C(=O)Nc2ccc3c(c2)C(=O)N(C)C[C@@H](OC)[C@@H](C)CN(C(C)=O)[C@@H](C)CO3)cc1,-54,/,68,/,/,/,/
COCC#Cc1ccc2c(c1)O[C@H](CN(C)Cc1cccnc1)[C@@H](C)CN([C@@H](C)CO)S2(=O)=O,-7,-20,105*,97*,89,33,64*
COc1ccc(CN(C)C[C@H]2Oc3ccc(NC(=O)C4CC4)cc3CC(=O)N([C@H](C)CO)C[C@@H]2C)cc1,19,-7,/,/,/,/,/
CC(C)NC(=O)N(C)C[C@@H]1OCCCC[C@H](C)Oc2ccc(NC(=O)C3CCCCC3)cc2C(=O)N([C@@H](C)CO)C[C@H]1C,-15,0,-8,/,/,/,/
N#C[C@@H]1[C@H](c2ccc(C#Cc3ccc(F)cc3)cc2)[C@@H](CO)N1C(=O)C1CCC1,-35,-21,93,/,/,/,/

# From PubChem
